Sfp inh: qHTS Assay for Inhibitors of Bacillus subtilis Sfp phosphopantetheinyl transferase (PPTase); 4'-phosphopantetheinyl transferase ffp (Bacillus subtilis), Q9F4F7; Biochemical Sfp PPTase activity, qHTS; Potency, µM, most hits filed as inhibitors; 310,000 tested, 3.5% active;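 note: the enzyme is Sfp with the accession as filed and its product quenches rhodamine fluorescence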
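Fluorescence-quenching assay: 15 nM Sfp-PPTase preincubated 15 min at room temperature with compound, then 5 uM rhodamine-CoA and 12.5 uM BHQ-2-labelled YbbR peptide added. Fluorescence (ex 525/em 598 nm) read at start and after 30 min; difference gives rate.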
PLK1 PBD block: qHTS for Inhibitors of PLK1-PDB (polo-like kinase 1 - polo-box domain): Primary Screen; Plk1 PBD binding of FITC phosphopeptide, fluorescence polarization; Potency, µM, actives largely listed as inhibitors; Serine/threonine-protein kinase PLK1 (Homo sapiens), P53350; AID 720504, 2013; 360,000 tested, 2.8% active; note: series mostly up to about 57 µM; nearly all actives have a fitted effect of over 65% in size
Target sequence (P53350 whole entry, looked up, the tested form may be a part): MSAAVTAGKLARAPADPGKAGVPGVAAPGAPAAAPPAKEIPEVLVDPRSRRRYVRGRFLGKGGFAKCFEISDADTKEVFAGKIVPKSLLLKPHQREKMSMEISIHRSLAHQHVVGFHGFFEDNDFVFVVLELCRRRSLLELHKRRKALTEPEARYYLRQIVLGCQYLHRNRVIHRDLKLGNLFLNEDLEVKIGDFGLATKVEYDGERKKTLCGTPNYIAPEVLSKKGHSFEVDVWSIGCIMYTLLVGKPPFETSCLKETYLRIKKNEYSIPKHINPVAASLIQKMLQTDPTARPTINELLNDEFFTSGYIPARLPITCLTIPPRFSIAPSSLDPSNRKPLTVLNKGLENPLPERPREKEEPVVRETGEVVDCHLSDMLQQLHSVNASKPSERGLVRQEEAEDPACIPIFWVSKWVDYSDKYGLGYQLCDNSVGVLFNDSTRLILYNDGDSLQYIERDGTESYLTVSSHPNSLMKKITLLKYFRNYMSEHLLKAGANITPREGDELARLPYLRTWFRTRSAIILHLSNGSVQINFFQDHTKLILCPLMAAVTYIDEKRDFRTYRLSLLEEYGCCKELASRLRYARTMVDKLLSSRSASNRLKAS
VDR inhibitor: Inhibitors of the vitamin D receptor (VDR): qHTS. AID 504847, 2011. Vitamin D3 receptor (Homo sapiens), P11473. VDR-SRC2-3 peptide fluorescence polarization, 2 h. Potency, µM, usual class: inhibitors. 400,000 tested, 0.93% active
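Fluorescence polarization assay measuring small-molecule disruption of VDR binding to the coregulator peptide SRC2-3. Compounds were pin-transferred (23 nl) into the reagent mix and incubated 2 h at room temperature before reading.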
12-LOX inh: Primary qHTS assay for inhibitors of human arachidonate 12S-lipoxygenase (ALOX12): Round 2 | Polyunsaturated fatty acid lipoxygenase ALOX12 (Homo sapiens), P18054 | purified 12hLO, xylenol orange hydroperoxide absorbance | Potency, µM (highest dose often 108 µM), hits mostly inhibitors | 580,000 tested, 1.1% active | AID 1671190, 2021
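Purified human 12hLO at 150 nM in 25 mM Hepes, 0.01% Triton X-100, pH 7.0, preincubated 15 min at room temperature with compound. Reaction started with 40 uM arachidonic acid, 30 min at room temperature. Hydroperoxide measured by Fe-xylenol orange, 573/405 nm absorbance ratio.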
Of the large screens only hits and unclear results are named; the others gave an inactive call; ! = a repeat was not active. Only some compounds are listed: those with a hit (about 4.2% of all), similar ones and a draw of the others. Calls come from the whole dose curve; as a rule, active = well fitted curve in the direction sought with a large enough effect; inconclusive = small, poorly fitted or top-dose-only effect, or another doubt; inactive = no such curve, though single readings can be large; an effect the other way counts as inactive or inconclusive.

O=C(NC(NC(=S)Nc1ccccc1)C(Cl)(Cl)Cl)c1cccc(Cl)c1 (stereo not given)	12-LOX inh inconclusive
Cc1onc(C(=O)NCc2ccccn2)c1[N+](=O)[O-]	VDR inhibitor inconclusive
O=C1CCCC2=C1C(c1ccc(Br)cc1)c1c([nH]n(-c3ccccc3)c1=O)N2 (stereo not given)	none (no result: Sfp inh, PLK1 PBD block, VDR inhibitor)
O=C(c1cccs1)N(Cc1ccco1)Cc1cc2ccccc2[nH]c1=O	PLK1 PBD block 26.7µM
C#CCSc1nc2[nH]ncc2c(=O)[nH]1	none
COc1cc(/C=C/[N+](=O)[O-])ccc1OC(=O)c1cc2ccccc2oc1=O	Sfp inh 3.5µM, PLK1 PBD block 13µM, VDR inhibitor inconclusive, 12-LOX inh inconclusive
CCCOc1ccc2c(c1)sc1ncc(NC(=O)c3ccccc3C)c(=O)n12	none (no result: Sfp inh, PLK1 PBD block, VDR inhibitor)
Cc1cc(C)c2cc(CN(Cc3nnnn3C3CCCCC3)CC3CCCO3)c(=O)[nH]c2c1 (stereo not given)	12-LOX inh 11.2µM
COc1ccccc1N1CCN(C(=O)c2ccc(N3CCCCS3(=O)=O)cc2)CC1	none
O=[N+]([O-])c1ccc(C[n+]2cccc3ccccc32)cc1	12-LOX inh inconclusive
CN(C)c1ccc(-c2ccc3ncnc(-n4ccnc4)c3c2)cc1	VDR inhibitor 16µM (no result: PLK1 PBD block)
O=C(Cn1cnc2ccccc2c1=O)c1ccccc1	none
CCOC(=O)c1ccc(NC(=O)c2c(NC(C)=O)sc3c2CCC(C)C3)cc1 (stereo not given)	none (no result: Sfp inh, PLK1 PBD block)
Cc1[nH]c2ccccc2c1CN1CCC(Cc2ccccc2)CC1	Sfp inh 79µM, 12-LOX inh inconclusive
C#Cc1ccc([C@@H]2C=C(C(=O)OCC=C)O[C@H](OCCCCO)C2)cc1	12-LOX inh inconclusive
CC1CC2C3CCC4=CC(=O)C=C[C@]4(C)[C@@]3(Cl)C(O)C[C@]2(C)C1(OC(=O)c1ccco1)C(=O)CCl (stereo not given in full)	none (no result: PLK1 PBD block, 12-LOX inh)
Cc1ccccc1-c1cc(Nc2ccccc2)ncn1	VDR inhibitor inconclusive, 12-LOX inh inconclusive (no result: PLK1 PBD block)
CC/C(C)=N/Nc1cccc([N+](=O)[O-])c1	12-LOX inh 1.1µM
Cc1sc2nc[nH]c(=S)c2c1-c1ccccc1	PLK1 PBD block inconclusive, VDR inhibitor 89µM, 12-LOX inh 32µM
CN(C)c1ccc(CN2CCC3(CC2)COc2ccccc2C(=O)N3)cc1	12-LOX inh 39.8µM (no result: Sfp inh, PLK1 PBD block, VDR inhibitor)
NC(=O)Cc1nc(-c2ccc(F)cc2)cs1	none
CCCn1c(=O)c(C(=O)Nc2ccccc2C)c(O)c2ccccc21	Sfp inh 35.5µM
Cc1ccc(NC2c3ncccc3C(=O)N2c2ccccc2C)cc1C (stereo not given)	Sfp inh 45µM, PLK1 PBD block 6.7µM, 12-LOX inh 10µM
COc1ccc(NC(=O)c2nnn(CC(=O)Nc3ccc(C)c(C)c3)c2N)cc1OC	none (no result: Sfp inh, PLK1 PBD block)
COc1cc(NC2c3ccccc3C(=O)N2c2ccccc2C)cc(OC)c1OC (stereo not given)	none (no result: Sfp inh, PLK1 PBD block, VDR inhibitor)
Cc1ccccc1NC(=S)NCc1cccn1C	12-LOX inh inconclusive
C[C@]12c3[nH]c4cc(-c5ccco5)ccc4c3CCN1C(=O)[C@@H](CC(=O)NCCC1=CCCCC1)C[C@@H]2C(=O)N1CCCCC1	PLK1 PBD block 21µM, VDR inhibitor inconclusive, 12-LOX inh inconclusive (no result: Sfp inh)
O=C(O)CCC(=O)NCc1ccc(F)cc1	none
COCCSc1ccccc1C(=O)Nc1ccccc1C(C)C	Sfp inh 18µM, 12-LOX inh inconclusive
CCN(C(=O)CSc1nc2cc(S(=O)(=O)N(CC)CC)ccc2o1)C1CCS(=O)(=O)C1 (stereo not given)	Sfp inh 18µM, PLK1 PBD block 21µM, VDR inhibitor inconclusive
CC(=O)N1CCC(=NNS(=O)(=O)c2ccc(C)c([N+](=O)[O-])c2)CC1	none
Cc1ccccc1-c1ccc2ncnc(N(C)C)c2c1	Sfp inh inconclusive (no result: PLK1 PBD block)
C=CCN(c1ccc(C(=O)N2CCN(c3ccc(F)cc3)CC2)cc1)S(C)(=O)=O	none
Nc1nc(Sc2ccc(C(F)(F)F)cc2[N+](=O)[O-])n[nH]1	none
COc1ccc(CCNc2nc(=S)[nH]c3cc(OC)c(OC)cc23)cc1OC	none
Fc1ccc(NC(=S)Nc2ccc(Cl)cc2)cc1	none
CC1(C)CC(=O)C(CC(=O)Nc2ccc(S(N)(=O)=O)cc2)=C(O)C1	none
c1ccc2nc3c(nc2c1)c1ccccc1n3CCN1CCOCC1	none
CC(C)c1ccc(CN2CCC(C(=O)NCc3cccnc3)CC2)cc1	Sfp inh 79.4µM
COc1ccc(/C=N/n2c(-c3ccc(C)cc3)n[nH]c2=S)cc1OC	12-LOX inh 10µM
O=C(NCc1ccncc1)[C@@H]1CCCN1C(=O)[C@@H]1CCCN1C(=O)c1cccs1	none (no result: Sfp inh, VDR inhibitor)
OCCCc1nc2ccc(Cl)cc2[nH]1	none (no result: Sfp inh, PLK1 PBD block, VDR inhibitor)
Cc1csc(NC(=O)c2cnc3ccccc3n2)n1	none
CCOCCn1c(=O)c2c(nc3n2CC(C)CN3Cc2ccccc2)n(C)c1=O (stereo not given)	PLK1 PBD block 30µM
O=C1CCN(C(=O)Cc2cccc(F)c2)CCCCCCN1	none (no result: Sfp inh, PLK1 PBD block, VDR inhibitor)
CCOc1ccc(C(=O)Nc2ccc(S(=O)(=O)N3CCOCC3)cc2)cc1OCC	none
Cc1onc(-c2ccccc2)c1-c1nnc(COC(=O)c2ccc(F)cc2)o1	none (no result: Sfp inh, VDR inhibitor)
C=CCOC(=O)C(=O)/C=C/c1coc2ccccc2c1=O	Sfp inh 45µM, PLK1 PBD block inconclusive, VDR inhibitor 14µM, 12-LOX inh inconclusive
CCc1oc2ccccc2c1C(=O)c1cc(Br)c(O)c(Br)c1	PLK1 PBD block 8.4µM, VDR inhibitor 50µM!, 12-LOX inh 45µM!
CCCn1nnc(NC(=S)NC(=O)c2cccs2)n1	Sfp inh 40µM, 12-LOX inh inconclusive
CN(Cc1ccccc1)C(=O)C[C@@H]1O[C@H](CNC(=O)c2ccno2)[C@@H](O)[C@H]1O	12-LOX inh 28µM (no result: Sfp inh, PLK1 PBD block, VDR inhibitor)
FC(F)(F)c1ccccc1CN1CCC(Cc2ccccc2)CC1	12-LOX inh 0.71µM
CN(C)c1ccc(C2CC(=O)OC3=C2C(=O)CC(C)(C)C3)cc1 (stereo not given)	PLK1 PBD block inconclusive
CC(=O)Nc1ccc(S(=O)(=O)N2CCC(c3nnc(-c4ccc(C)cc4)o3)CC2)cc1	Sfp inh 50µM
O=C(COc1ccccc1F)NCC(c1ccco1)N1CCCC1 (stereo not given)	none
O=S(=O)(N/N=C\c1ccc(-c2ccccc2Cl)o1)c1ccccc1	Sfp inh 45µM, 12-LOX inh inconclusive
O=C(Nc1ccon1)C1CCN(S(=O)(=O)c2cccs2)CC1	PLK1 PBD block 3.4µM
O=C(NCc1nc(-c2ccc(F)cc2)no1)C1CC(=O)N(Cc2ccccn2)C1 (stereo not given)	none (no result: Sfp inh, PLK1 PBD block, VDR inhibitor)
O=C(NCc1n[nH]c(=S)n1-c1ccc(Cl)c(Cl)c1)c1cccs1	Sfp inh 89µM, 12-LOX inh inconclusive
N#C/C(=C/c1ccco1)C(N)=S	Sfp inh 10µM
C=CCn1c(SCC(=O)c2ccc(CNC(C)=O)o2)nc2scc(C3CC3)c2c1=O	Sfp inh 45µM, PLK1 PBD block 30µM
